Sampled rows, rich in hits. Any-hit rate of the full collection: about 2.9%.
IP6K1 inhibitor = blocks human inositol hexakisphosphate kinase 1. Q92551. IP6K1 kinase, ADP-Glo luminescence, 2 h; hits give low values. activity change, % (series mostly up to about 58 µM). 140,000 tested, 0.81% active; in the data active means activity change below about -25%
Target sequence (Q92551 whole entry, looked up): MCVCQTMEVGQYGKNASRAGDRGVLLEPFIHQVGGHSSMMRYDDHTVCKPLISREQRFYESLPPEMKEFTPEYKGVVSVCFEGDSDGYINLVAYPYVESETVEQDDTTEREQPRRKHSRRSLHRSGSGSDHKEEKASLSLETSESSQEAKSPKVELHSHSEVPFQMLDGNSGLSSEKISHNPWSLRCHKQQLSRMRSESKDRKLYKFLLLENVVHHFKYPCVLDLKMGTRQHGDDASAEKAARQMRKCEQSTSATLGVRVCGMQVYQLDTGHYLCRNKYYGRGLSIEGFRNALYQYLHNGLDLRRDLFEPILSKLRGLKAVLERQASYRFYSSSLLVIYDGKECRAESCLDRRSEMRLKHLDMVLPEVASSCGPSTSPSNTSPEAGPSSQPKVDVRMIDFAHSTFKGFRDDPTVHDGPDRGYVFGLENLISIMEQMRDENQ
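ADP-Glo luminescence measures ADP made by human IP6K1 during a 2 h RT reaction with ATP/IP6 (mix at 1.3 mM/130 uM); top library doses 57.5 and 19.1 uM final.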
HEK293 viab = counter-screen for SNCA expression inhibitors: cell viability; HEK-293-SNCA-luc viability, GF-AFC fluorescence, 24 h; Potency, µM (doses to about 57.1 µM), most hits filed as cytotoxic; 150,000 tested, 0.12% active; further: nearly all actives have a fitted effect of over 30% in size
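Cytotoxicity counterscreen: after 24 h compound treatment of genome-edited SNCA-luciferase HEK-293 cells, live-cell protease substrate GF-AFC read by fluorescence after 30 min; activity scaled between DMSO (0%) and medium-only (-100%), curves Hill-fitted.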
KDM5B inhibitor = blocks human KDM5B histone demethylase activity. Q9UGL1. KDM5B demethylase, FDH-coupled NADH fluorescence (FDH is formaldehyde dehydrogenase). Potency, µM (top dose mostly 57.7 µM), hits mostly inhibitors. 220,000 tested, 2.6% active. AID 1347165; further: nearly all actives have a fitted effect of over 70% in size
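Inhibition is measured as reduced NADH fluorescence generation from FDH coupling to formaldehyde release. Truncated KDM5BΔAP at 200 nM final acts on H3K4me3 peptide (12.5 µM in substrate mix) in pH 7.5 HEPES buffer with Tween-20, 30 min, room temperature.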
SNCA expr inhib = inhibitors of alpha-synuclein (SNCA) gene expression | HEK-293 SNCA-luciferase knock-in, luminescence, 24 h | Potency, µM (top dose mostly 57.2 µM), usual class: inhibitors | 140,000 tested, 0.17% active | AID 1671194; further: nearly all actives have a fitted effect of over 45% in size
A number is an active result; [ ] = another dose, or the depositor's remark. Unless noted, the call rests on the fitted dose curve; in most records, active means well fitted curve in the direction sought with a large enough effect; inconclusive means small, poorly fitted or top-dose-only effect, or another doubt; inactive means no such curve, though single readings can be large; an effect the other way counts as inactive or inconclusive.

`COCCN1C(=O)c2ccccc2C(C(=O)NCc2ccc(Cl)cc2)C12CCCC2` (centres undefined) gave IP6K1 inhibitor inactive, HEK293 viab inactive, KDM5B inhibitor 25µM and SNCA expr inhib inactive.
Screening CCC(C)NC(=O)c1cc(-c2cccc(F)c2)nc2c1cnn2C (centres undefined) returned IP6K1 inhibitor inactive.
`Cc1ccc(NC(=O)CCc2ccnc(N3CCCC3)c2)c(C)c1` gave IP6K1 inhibitor inactive, HEK293 viab inactive, KDM5B inhibitor 32µM and SNCA expr inhib inactive.
For CN1CCOc2c(C(=O)NCC[S+](C)(=O)[O-])cc(-c3ccccc3)cc21 the results were IP6K1 inhibitor inactive, HEK293 viab inactive, KDM5B inhibitor 32µM and SNCA expr inhib inactive.
Screening CCOc1ccccc1C(=O)NCc1nnc2cc(-c3nc(C(C)C)no3)ccn12 returned IP6K1 inhibitor inactive, HEK293 viab inactive, KDM5B inhibitor 14µM and SNCA expr inhib inactive.
Screening N#CCCNC(=O)CN1CCCC(c2nc3ccccc3o2)C1 (centres undefined) returned KDM5B inhibitor inactive.
Screening O=C(O)CN1CCN(Cc2ccc(OCCc3ccccc3)cc2)CC1=O returned IP6K1 inhibitor inactive, HEK293 viab inactive, KDM5B inhibitor 25.1µM and SNCA expr inhib inactive.
`CC1(COc2cccnc2)COc2ccc(C(=O)Nc3cccc(Cl)c3)cc2N1` (centres undefined) gave IP6K1 inhibitor inactive, HEK293 viab inconclusive, KDM5B inhibitor 14.1µM and SNCA expr inhib inconclusive.
N#Cc1cccc(-c2cn3c(n2)N(C(=O)CC2CCNCC2)CCC3)c1 was read as IP6K1 inhibitor inactive, HEK293 viab inactive, KDM5B inhibitor inconclusive and SNCA expr inhib inactive.
Screening Cc1ccccc1-c1noc(-c2ccc(Br)cc2)n1 returned KDM5B inhibitor inactive.
O=C(NCc1cccc(Cl)c1)c1ccc(Cn2ccn3nc4c(c3c2=O)CCCC4)cc1 was read as IP6K1 inhibitor inactive, HEK293 viab inactive, KDM5B inhibitor inconclusive and SNCA expr inhib inactive.
Screening COc1ccc(-c2cc(C(=O)NCC[S+](C)(=O)[O-])c3c(c2)N(C)CCO3)cn1 returned IP6K1 inhibitor inactive, HEK293 viab inactive, KDM5B inhibitor 32µM and SNCA expr inhib inactive.
Cc1ccccc1-c1cc2c(nc1-c1ccccc1)nc(C(=O)NCCN(C)C)n2C was read as IP6K1 inhibitor inactive, HEK293 viab inactive, KDM5B inhibitor inactive and SNCA expr inhib inactive.
For O=C(NC1CCCC1)c1ccc(-c2ccc(N3CCCCC3)nc2)cc1 the results were IP6K1 inhibitor inactive, HEK293 viab inactive, KDM5B inhibitor 11.2µM and SNCA expr inhib inactive.
Screening Cc1ccc(-c2nnc3ccc(NC4CCCCC4)nn23)nc1 returned IP6K1 inhibitor inactive, HEK293 viab inactive, KDM5B inhibitor inconclusive and SNCA expr inhib inactive.
For COCc1cn2c(=O)n(C)cc(-c3ccnc(OC)c3)c2n1 the results were IP6K1 inhibitor inactive, HEK293 viab inactive, KDM5B inhibitor 32µM and SNCA expr inhib inactive.
O=C(c1ccc2cncn2c1)N1CCOCC1 was read as IP6K1 inhibitor inactive, HEK293 viab inactive, KDM5B inhibitor inconclusive and SNCA expr inhib inactive.
CN(C)CCNC(=O)Cc1c[nH]c2ncc(-c3ccccc3)cc12 was read as IP6K1 inhibitor inactive, HEK293 viab inactive, KDM5B inhibitor 35.5µM and SNCA expr inhib inactive.
Screening COc1ccc2cc(/C=C(\NC(=O)c3ccccc3)C(=O)NCCO)c(Cl)nc2c1 returned KDM5B inhibitor inactive.
`Cc1ccc2c(c1)nc1n2[C@@H](CNCc2ccccc2)COC1` gave IP6K1 inhibitor inactive, HEK293 viab inactive, KDM5B inhibitor inactive and SNCA expr inhib inactive.
Screening O=C(c1cncc(N2CCCC(CCc3cccc(F)c3)C2)n1)N1CCCCC1 (centres undefined) returned IP6K1 inhibitor inactive, HEK293 viab inconclusive, KDM5B inhibitor 25µM and SNCA expr inhib inconclusive.
`COc1cccc(CN2CCCOCCNC(=O)CC2)c1OC` gave IP6K1 inhibitor inactive, HEK293 viab inactive, KDM5B inhibitor inactive and SNCA expr inhib inactive.
For O=C(CCC1CCCN(S(=O)(=O)c2ccccc2)C1)NCC1CC1 (centres undefined) the results were IP6K1 inhibitor inactive, HEK293 viab inactive, KDM5B inhibitor 20µM and SNCA expr inhib inactive.
For COc1cccc(CN2Cc3nc(Oc4ccccc4)ccc3OCC2=O)c1 the results were IP6K1 inhibitor inactive, HEK293 viab inactive, KDM5B inhibitor inactive and SNCA expr inhib inactive.
Cc1ccc(-c2ccc3nnc(CNC(=O)Cc4ccsc4)n3n2)cc1C was read as IP6K1 inhibitor inactive, HEK293 viab inactive, KDM5B inhibitor inconclusive and SNCA expr inhib inactive.
Screening O=c1cc(-c2ccncc2)oc2c(-c3cccc(CO)c3)nccc12 returned IP6K1 inhibitor inactive, HEK293 viab inactive, KDM5B inhibitor 35µM and SNCA expr inhib inactive.
`CCOC(=O)C1CCC(CNC(=O)N2CCCC2c2ccccc2C)CC1` (centres undefined) gave KDM5B inhibitor inactive.
`Cc1cc(C)c([S+](=O)([O-])c2nnn3c2nc(NCc2ccncc2)c2ccccc23)c(C)c1` gave IP6K1 inhibitor inactive, HEK293 viab inactive, KDM5B inhibitor inconclusive and SNCA expr inhib inactive.
`Cc1ccccc1CN1Cc2nc(-c3c(C)noc3C)ccc2OCC1=O` gave IP6K1 inhibitor inactive, HEK293 viab inactive, KDM5B inhibitor 35µM and SNCA expr inhib inactive.
Screening Cc1c(-c2ccccc2F)[nH]c2ccc(CNC(=O)CCN3CCCC3=O)cc12 returned IP6K1 inhibitor inactive, HEK293 viab inactive, KDM5B inhibitor 28.2µM and SNCA expr inhib inactive.
Cc1cn2nc(C(=O)Nc3ccc(F)c(F)c3)cc2c(N(C)Cc2ccccc2)n1 was read as IP6K1 inhibitor inactive, HEK293 viab inactive, KDM5B inhibitor 31.6µM and SNCA expr inhib inactive.
COc1cc(NC(=O)CN2C(=O)COc3cc(C(C)(C)C)ccc32)cc(OC)c1 was read as KDM5B inhibitor inactive.
`Cc1nn(-c2ccccc2)nc1C(=O)N[C@H](C)c1onc(-c2ccc(F)cc2)c1C(=O)O` gave IP6K1 inhibitor inactive, HEK293 viab inactive, KDM5B inhibitor 31.6µM and SNCA expr inhib inactive.
